Source: PubChem (National Center for Advancing Translational Sciences (NCATS))
A selection: hits, their analogues and other compounds. The true share with any hit is near 9.9%.
Tau ThT inhib: tau fibrillization inhibition (ThT binding); P10636; recombinant tau K18 P301L, heparin-induced fibrillization, ThT fluorescence; Potency, µM (top dose mostly 57.4 µM), inactives show at the top dose activity, negative = inhibition, most hits filed as inhibitors; 270,000 compounds, 2.1% hits; AID 1460; active means well fitted curve in the direction sought with a large enough effect; inconclusive means small, poorly fitted or top-dose-only effect, or another doubt; inactive means no such curve, though single readings can be large; an effect the other way counts as inactive or inconclusive; further: nearly all actives have a fitted effect of over 55% in size
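In this qHTS, human K18 P301L tau is incubated with compound and heparin for 6 hr at 37 C, and Thioflavin T fluorescence then reports fibril load.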
KDM4E inh: JMJD2E (human) inhibition. B2RXH2. JMJD2E catalytic domain, FDH-coupled NADH fluorescence (FDH is formaldehyde dehydrogenase). Potency, µM (top dose mostly 57.1 µM), for inactives: top-dose activity change, negative = inhibition, most hits filed as inhibitors. 230,000 compounds, 1.6% hits. AID 2147;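 further: 0% = wells with enzyme and -100% = buffer wells without enzyme; nearly all actives have a fitted effect of over 50% in size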
ALDH1A1 block: ALDH1A1 (human) enzyme inhibition. Purified ALDH1A1, NADH fluorescence, propionaldehyde substrate. Potency, µM (top dose mostly 75.3 µM), for the others: at the highest dose activity, negative = inhibition, hits mostly inhibitors. 220,000 compounds, 7.3% hits;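 further: plate controls were no enzyme wells and a reference inhibitor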
Target sequence (P00352 whole entry, looked up): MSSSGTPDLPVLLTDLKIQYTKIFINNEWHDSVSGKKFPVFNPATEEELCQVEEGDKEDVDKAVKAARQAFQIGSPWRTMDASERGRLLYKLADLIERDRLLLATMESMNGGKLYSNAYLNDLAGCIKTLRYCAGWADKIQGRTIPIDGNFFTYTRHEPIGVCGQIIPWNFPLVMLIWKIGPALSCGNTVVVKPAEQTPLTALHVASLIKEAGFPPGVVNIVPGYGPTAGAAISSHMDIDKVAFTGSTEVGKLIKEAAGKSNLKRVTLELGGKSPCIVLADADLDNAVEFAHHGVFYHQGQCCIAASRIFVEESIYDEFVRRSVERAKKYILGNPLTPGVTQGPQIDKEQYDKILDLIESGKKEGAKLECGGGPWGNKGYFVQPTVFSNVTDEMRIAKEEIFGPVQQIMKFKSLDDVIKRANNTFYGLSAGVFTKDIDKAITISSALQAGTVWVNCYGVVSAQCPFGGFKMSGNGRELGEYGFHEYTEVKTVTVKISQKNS
Tau FP inhib: tau fibrillization inhibition (FP) | P10636 | K18 P301L tau heparin fibrillization, Alexa594 FP, 6 h | Potency, µM (series often up to 57.7 µM), without a hit: at the top dose activity, negative = inhibition, hits mostly inhibitors | 280,000 compounds, 0.39% hits; active means well fitted curve in the direction sought with a large enough effect; inconclusive means small, poorly fitted or top-dose-only effect, or another doubt; inactive means no such curve, though single readings can be large; an effect the other way counts as inactive or inconclusive; further: nearly all actives have a fitted effect of over 55% in size
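Human K18 P301L fragment (15 uM unlabeled plus 0.24 uM Alexa 594-labeled) in 100 mM sodium acetate pH 7 with compound, aggregation induced by 20 uM heparin for 6 hr at 37 C. ThT (30 uM) added for 1 hr, then Alexa 594 FP read.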
Tau fluor counter: counter-screen for tau fibril formation inhibitors; tau K18 P301L Alexa594 fluorescence, heparin fibrillization; Potency, µM (series often up to 57.7 µM), without a hit: at the top dose activity change, negative = decrease; 280,000 compounds, 0.93% hits; active means well fitted curve in the direction sought with a large enough effect; inconclusive means small, poorly fitted or top-dose-only effect, or another doubt; inactive means no such curve, though single readings can be large; an effect the other way counts as inactive or inconclusive; further: nearly all actives have a fitted effect of over 55% in size
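Human tau K18 P301L (15 uM unlabeled, 0.24 uM Alexa 594-labeled) in 100 mM sodium acetate pH 7 with 20 uM heparin, 6 hr at 37 C. ThT 30 uM added, 1 hr ambient; Alexa 594 FP and total fluorescence read at 555/632 nm.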
HPGD inh: HPGD (human) dehydrogenase inhibition. 150,000 compounds, 4.3% hits. AID 894. Potency, µM, inactives show top-dose activity change, negative = inhibition, most hits filed as inhibitors. P15428. purified HPGD, NADH fluorescence kinetic, PGE2 substrate
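NADH formation kinetics: reaction with 30 uM PGE2 and 1 mM NAD+ (final), 20 nM enzyme, Tris-HCl pH 8 with Tween 20, after 15 min compound preincubation at room temperature. Fluorescence change, last versus first of five reads.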
The depositor's hits bear a star; ? = inconclusive; / = no result shown; [ ] = dose if it differs, or a comment. Unless noted, the call rests on the fitted dose curve; in most records, active means well fitted inhibition curve with a large enough effect (not every such curve was filed as active); inconclusive means small, poorly fitted or top-dose-only effect, or another doubt; inactive means no such curve, though single readings can be large or run the other way. Unless noted, on the % scale 0 is the no-effect control and ±100 the full control effect; potency means the concentration at half of the fitted maximal effect.

SMILES | Tau ThT inhib | KDM4E inh | ALDH1A1 block | Tau FP inhib | Tau fluor counter | HPGD inh
CC1CCN(c2ccccc2NC(=S)NC(=O)c2cccs2)CC1 | -1% | -2% | ? | -15% | ? | -13%
CC1(OC(=O)CCc2ccccc2)C(=O)C=C2C=C3CCCN3C=C2C1=O (stereo unspecified) | 3.5µM* | 18µM* | 3%[13.5 µM] | ? | -24%[11.6 µM] | -10%
O=S(=O)(Nc1ccc2nc(-c3ccc(F)cc3)oc2c1)c1ccccc1 | 6% | / | / | ? | ? | /
CN(O)/C=N/C(=S)Nc1ccc(Cl)cc1Cl | -14% | 7% | 1.6µM* | -7% | -14% | /
COC(=O)c1[nH]c2cc(OC)ccc2c1NC(=O)CN1CCN(c2cccc(C)c2)C(C)C1 (stereo unspecified) | ? | ? | ? | ? | 14µM*[quencher] | -18%
CC(C)c1cc(C(=O)Nc2cc(Br)ccc2O)no1 | -18% | 1% | 4% | -1% | ? | 8.9µM*
O=[N+]([O-])c1ccc(S(=O)(=O)N/N=C/c2ccco2)cc1 | -8% | 0% | ? | -2% | -9% | /
CC(C)COc1ccc(CNC(=S)NCc2ccccc2)cc1 | -22% | -4% | 1% | -8% | ? | -23%
COC(=O)[C@@]1(Cc2ccc(OC)cc2)[C@H]2c3cc(C(=O)N(C)C)n(C)c3C[C@H]2CN1C(=O)c1ccccc1 | -1% | -1% | -6% | 10% | -3% | -10%
CCCCCCn1c(-c2cccs2)n[nH]c1=S | -11% | ? | ? | 7% | -11% | /
Cc1c(C(=O)N2CCN(Cc3ccc4c(c3)OCO4)CC2)cccc1[N+](=O)[O-] | -13% | 6% | 2% | 0% | -14% | -1%
OCCC1CN(Cc2cnc(-c3cccc4ccccc34)nc2)CCN1C1CCCCC1 (stereo unspecified) | -9% | 4% | -1% | -1% | -5% | /
CC(C)c1ccc2nc3sc(C(=O)N4CCc5ccccc5C4)c(N)c3cc2c1 | 13µM* | -9% | -15% | 8% | ? | 16µM*
COc1ccc(C2NC(=O)C(C#N)=C(S)N2c2cccc(C)c2)cc1OC (stereo unspecified) | ? | -14% | ? | ? | -15% | /
Cc1c(Cl)c(C(=O)NC2CCCC2)nn1C | -6% | -7% | 0% | 10% | -4% | 35µM*
CCC1=NC(c2ccccc2Cl)N(O)C1(C)C (stereo unspecified) | 2% | -7% | 8% | -1% | 5% | -1%
COc1ccc(OC)c(C2=Nn3c(nnc3-c3ccco3)SC2)c1 | -13% | -1% | -5% | -6% | -8% | 28µM*
CN(C)S(=O)(=O)c1ccc(Cl)c(NC(=O)COc2ccccc2[N+](=O)[O-])c1 | 7% | 0% | 6% | -8% | 3% | -3%
Cc1ccc(S(=O)(=O)Oc2cccc(/C=N/Nc3ccc(C(=O)O)cc3)c2)cc1 | -23% | -10% | / | 7% | ? | /
CCc1ccc(OS(=O)(=O)c2cn(C)c(=O)n(C)c2=O)cc1 | 3% | 3% | 5% | 0% | 2% | /
Cc1nc2cc(NCc3ccccc3O)ccc2n1Cc1ccccc1 | ? | 40µM* | ? | 13% | ? | /
COc1ccc(/C=N/Nc2ccc(C(=O)O)cc2)cc1OC | ? | -15% | / | -3% | -7% | /
COc1ccc(CNC(=O)C(c2ccc(C)o2)N(C(=O)c2csnn2)c2ccc(C(C)C)cc2)cc1 (stereo unspecified) | -12% | -4% | 2µM* | 5% | -10% | -11%
O=C(CSc1nnc(COc2cccc3cccnc23)o1)N1CCc2ccccc21 | ? | 7% | 14µM* | 1% | -10% | -12%
CN1CC=C2C(C#N)=C(N)C(C#N)(C#N)C(c3ccsc3)C2C1 (stereo unspecified) | 16µM* | ? | ? | ? | -18% | ?
N#C/C(=C/c1ccc(N2CCOCC2)o1)c1ccc(Cl)cc1 | 16µM* | ? | 13µM* | ? | ? | ?
Cn1c(=O)c(=O)n(C)c2cc(N3CCCC3)c(NC(=O)c3ccc(C(C)(C)C)cc3)cc21 | -17% | / | / | -2% | -10% | /
CC(=O)Oc1oc(-c2ccccc2)nc1/C=N/c1ccccn1 | 9% | -1% | ? | 3% | 11% | 22µM*
C1CCN(CCCNC2C3CC4CC(C3)CC2C4)C1 (stereo unspecified) | 7% | 7% | -5% | -3% | 2% | 1%
CC(=O)n1cc([C@@H]2C=C(C(=O)NCc3ccccc3)O[C@H](OCCCCO)C2)c2ccccc21 | ? | 16µM* | -2% | -5% | -17% | /
